FLuc counter – qHTS profiling assay for firefly luciferase inhibitor/activator using purifed enzyme and Km concentrations of substrates (counterscreen for miR-21 project). Luciferin 4-monooxygenase (Photinus pyralis), P08659. purified FLuc, Km substrates, luminescence inhibition. Potency, µM (series often up to 57.5 µM), inactives show at the top dose activity change, negative = inhibition, hits mostly inhibitors. 6.9% of 360,000 active. AID 588342, 2011;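 further: plate controls were vehicle for no effect and reference inhibitor for full effect; nearly all actives have a fitted effect of over 55% in size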
Target sequence (P08659 whole entry, looked up): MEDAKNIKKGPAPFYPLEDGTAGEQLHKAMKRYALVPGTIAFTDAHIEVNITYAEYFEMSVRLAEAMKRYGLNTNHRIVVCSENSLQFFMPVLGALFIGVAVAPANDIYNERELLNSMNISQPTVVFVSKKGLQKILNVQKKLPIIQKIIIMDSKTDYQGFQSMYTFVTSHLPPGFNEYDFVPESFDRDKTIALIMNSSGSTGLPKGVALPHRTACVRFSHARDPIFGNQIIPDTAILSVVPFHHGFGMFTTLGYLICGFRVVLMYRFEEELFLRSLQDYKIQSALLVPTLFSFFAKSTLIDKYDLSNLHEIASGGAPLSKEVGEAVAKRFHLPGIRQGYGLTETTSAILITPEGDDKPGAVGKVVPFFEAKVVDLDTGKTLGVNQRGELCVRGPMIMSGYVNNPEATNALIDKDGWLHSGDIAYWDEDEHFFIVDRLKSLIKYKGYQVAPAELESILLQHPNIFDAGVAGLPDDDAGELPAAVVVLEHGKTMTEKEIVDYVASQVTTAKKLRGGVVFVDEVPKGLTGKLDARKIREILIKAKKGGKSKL
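Purified P. pyralis luciferase, 10 nM final, with Km-level 10 uM D-luciferin and 10 uM ATP in 50 mM Tris acetate pH 7.5, 10 mM Mg acetate, 0.01% Tween-20, 0.05% BSA; 6-point qHTS titration about 60 µM downward; luminescence read.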
Rab9 prom act – qHTS Assay for Rab9 Promoter Activators. Huh7 Rab9 promoter-luciferase reporter, luminescence, 24 h. Potency, µM (doses to about 9.22 µM), inactives show top-dose activation, negative = inhibition, hits mostly activators. 2.8% of 320,000 active; further: % of control where 0% means no effect; nearly all actives have a fitted effect of over 60% in size
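Quantitative HTS format; Huh7 Rab9-luciferase reporter cells (1500/well) receive compound 2 h post-plating, incubate 24 h at 37 °C, then get luciferase reagent for 10 min before luminescence reading.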
ELG1 genotox – qHTS screen for small molecules that induce genotoxicity in human embryonic kidney (HEK293T) cells expressing luciferase-tagged ELG1. HEK293T ELG1-luciferase reporter, luminescence, 16 h. Potency, µM (titrated, usually from 46 µM), for the others: at the highest dose activity change, positive = activation, usual class: activators. 1.3% of 330,000 active. AID 504466, 2011; further: % of control where 0% means no effect; nearly all actives have a fitted effect of over 60% in size
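16 hr compound incubation (37 °C, 5% CO2) of HEK293T cells carrying luciferase-tagged ELG1; luciferase then measured by ONE-Glo luminescence after 30 min at RT.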
ELG1 DNA repair – qHTS screen for small molecules that inhibit ELG1-dependent DNA repair in human embryonic kidney (HEK293T) cells expressing luciferase-tagged ELG1; HEK293T ELG1-luciferase reporter, luminescence, 16 h; DNA damage induced by 5-fluorouridine; Potency, µM (highest dose often 46.1 µM), for inactives: at the top dose activity change, negative = inhibition, actives largely listed as inhibitors; 2.3% of 330,000 active; AID 504467, 2011; further: on the % scale 0 is the no-effect control and ±100 the full control effect; nearly all actives have a fitted effect of over 55% in size
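Reporter activity after DNA damage by 5-fluorouridine is monitored. Compound-treated cells incubate 16 hr at 37 °C, then ONE-Glo is added for 30 min before luminescence reading.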
NPC1 prom act – qHTS Assay for NPC1 Promoter Activators; Huh7 NPC1 promoter luciferase reporter, 24 h; Potency, µM (doses to about 9.22 µM), for the others: at the highest dose activation, hits mostly activators; 2.4% of 320,000 active; further: % of control where 0% means no effect; nearly all actives have a fitted effect of over 60% in size
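In 1536-well qHTS, Huh7 cells harboring an NPC1 promoter–luciferase construct received compound for 24 h; activation was quantified by luminescence following luciferase reagent addition.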
SMN2 splice up – qHTS Assay for Enhancers of SMN2 Splice Variant Expression | HEK293 SMN2-luciferase splicing reporter, luminescence, 30-36 h | 2.8% of 210,000 active | Potency, µM (top dose mostly 46.1 µM), for inactives: at the highest dose activity change, positive = activation, usual class: activators; further: % of control where 0% means no effect; nearly all actives have a fitted effect of over 55% in size
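HEK293 cells carry an SMN2 […]–luciferase reporter in which exon 7 inclusion puts luciferase in frame. Cells were plated 10-12 h before compound addition, then incubated 30-36 h at 37C. ONE-Glo luminescence was read; sodium butyrate at 4.5 mM final served as control.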
ELG1 FLuc counter – qHTS screen for small molecules that inhibit ELG1-dependent DNA repair: Hit Confirmation in Cell-Based Luciferin Assay; Potency, µM (titrated, usually from 46.1 µM), inactives show top-dose activity change, negative = inhibition, usual class: inhibitors; cell-free firefly luciferase luminescence counter-screen, ViewLux; shares compounds with ELG1 DNA repair; AID 624247, 2012; 3% of 350 active; further: on the % scale 0 is the no-effect control and ±100 the full control effect
ELG1 unstim viab – qHTS screen for small molecules that inhibit ELG1-dependent DNA repair: Hit Confirmation with Unstimulated Viability Assay; Potency, µM (doses to about 45.9 µM), inactives show top-dose activity change, negative = loss of viability, hits mostly cytotoxic; shares compounds with ELG1 DNA repair; cell viability counter-screen, unstimulated, luminescence; 8% of 900 active;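 further: compound exposure lasted 16 hours before reading; on the % scale 0 is the no-effect control and ±100 the full control effect; nearly all actives have a fitted effect of over 55% in size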
FLuc enzyme – qHTS screen for small molecules that inhibit ELG1-dependent DNA repair: Hit Confirmation in Biochemical Luciferin Assay; Potency, µM (series often up to 57.5 µM), for inactives: at the highest dose activity, negative = inhibition, usual class: inhibitors; shares compounds with ELG1 DNA repair; 10% of 350 active; purified firefly luciferase, luminescence counter-screen; AID 624253, 2012; further: on the % scale 0 is the no-effect control and ±100 the full control effect
* = called active by the depositor; u = inconclusive; x = not tested or not shown. Hits are enriched below; roughly 9.4% of the tested compounds scored in any of these assays. The call rests on the fitted dose curve; in most records, active means well fitted curve in the direction sought with a large enough effect; inconclusive means small, poorly fitted or top-dose-only effect, or another doubt; inactive means no such curve, though single readings can be large; an effect the other way counts as inactive or inconclusive. Potency means the concentration at half of the fitted maximal effect.

SMILES	FLuc counter	Rab9 prom act	ELG1 genotox	ELG1 DNA repair	NPC1 prom act	SMN2 splice up	ELG1 FLuc counter	ELG1 unstim viab	FLuc enzyme
O=C(CSc1nnc(-c2ccc(O)cc2)o1)Nc1ccccc1Br	x	3.16µM*	10.3µM*	u	2.82µM*	x	x	-1.7%	x
CCCCCCCCCCCCC[N+](C)(C)Cc1ccccc1	x	x	x	x	x	-36.7%	x	x	x
CCOc1nc2c(c(-c3cccs3)c1C#N)Cc1ccccc1-2	4.1%	-11.6%	2.3%	-1.6%	-1.6%	x	x	x	x
Cc1ccccc1NC(=O)CSc1nc2ccccc2o1	3.1%	u	4.11µM*	u	u	7.2%	64.5%	u	-5.9%
COc1ccc(NC(=O)CSC2=Nc3ccccc3C3=NC(CCC(=O)NCCc4ccccc4)C(=O)N23)c(OC)c1 (centres undefined)	-2.2%	x	x	x	x	x	x	x	x
O=c1c(-c2ccc(F)cc2)coc2c3c(ccc12)OCCO3	u	1.26µM*	2.59µM*	u	3.55µM*	u	123.5%	u	u
COc1cccc(NC(=O)CSc2nnc(-c3ccc(C)cc3)o2)c1	-1.6%	u	10.3µM*	u	16.8%	15.8µM*	x	1.2%	x
COc1cccc2c1C(=O)/C(=C\c1ccc(N(C)C)cc1)C2	x	x	x	x	x	x	x	u	x

Assay outcomes (PubChem)
